# POLH inh: inhibitors of human DNA polymerase eta | AID 588591 | recombinant Pol eta, fluorescent DNA replication assay | 390,000 compounds, 1.2% hits | Potency, µM (top dose mostly 114 µM), for the others: at the highest dose activity change, negative = inhibition, most hits filed as inhibitors | Q9Y253; note: % is set by controls: 0 for no effect and ±100 for the full control effect
#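 Pol eta at 10 nM preincubated with compounds 15 min at room temperature; reaction started with fluorescent substrate (50 nM final) and read kinetically at 0 and 10 min.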
# Pol iota inh: DNA polymerase iota (human) inhibition; Pol iota fluorescent replication assay, 10 min; Potency, µM (doses to about 115 µM), for inactives: at the top dose activity, negative = inhibition, actives largely listed as inhibitors; 390,000 compounds, 1% hits
#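 Pol iota at 10 nM preincubated 15 min with compounds at room temperature; reaction started with fluorescent substrate, 50 nM final. Fluorescence read kinetically at 0 and 10 min; buffer-only wells as negative control.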
# FEN1 inh-1: human FEN1 inhibition. Potency, µM (highest dose often 114 µM), for inactives: top-dose activity change, negative = inhibition, hits mostly inhibitors. 390,000 compounds, 0.35% hits. Recombinant FEN1 flap cleavage, fluorescence, 15 min; note: % is set by controls: 0 for no effect and ±100 for the full control effect; nearly all actives have a fitted effect of over 65% in size
# Target sequence (P39748 whole entry, looked up): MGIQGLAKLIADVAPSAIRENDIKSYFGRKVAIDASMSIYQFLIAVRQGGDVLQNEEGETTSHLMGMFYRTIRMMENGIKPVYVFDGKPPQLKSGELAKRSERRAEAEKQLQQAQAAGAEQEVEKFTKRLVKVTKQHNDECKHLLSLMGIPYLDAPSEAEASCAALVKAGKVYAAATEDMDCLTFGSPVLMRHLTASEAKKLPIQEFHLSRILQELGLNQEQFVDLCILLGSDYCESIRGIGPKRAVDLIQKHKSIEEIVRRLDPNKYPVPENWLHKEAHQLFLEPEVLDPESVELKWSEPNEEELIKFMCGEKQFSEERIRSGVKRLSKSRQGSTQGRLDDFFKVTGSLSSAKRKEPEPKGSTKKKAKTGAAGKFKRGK
#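 Quantitative HTS format: each compound was titrated, incubated with 10 nM nuclease for 15 min at room temperature, then challenged with flap substrate at 50 nM final. Signal change over 15 min gave concentration–effect curves.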
# Pol beta inh: blocks human DNA polymerase beta activity | P06746 | Pol beta primer extension/strand displacement, fluorescence kinetic | Potency, µM (titrated, usually from 114 µM), for inactives: top-dose activity change, negative = inhibition, most hits filed as inhibitors | 340,000 compounds, 1.3% hits | AID 485314; note: % is set by controls: 0 for no effect and ±100 for the full control effect
#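 Kinetic readout of DNA synthesis with strand displacement by Pol beta. Compound and 10 nM enzyme sit 15 min at room temperature; 50 nM substrate starts the reaction, read immediately and at 10 min.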
# Pol kappa inh: inhibitors of human DNA polymerase kappa. Q9UBT6. purified Pol kappa, fluorescent DNA synthesis assay, 10 min. Potency, µM (highest dose often 107 µM), inactives show top-dose activity, negative = inhibition, usual class: inhibitors. 400,000 compounds, 0.53% hits; note: % is set by controls: 0 for no effect and ±100 for the full control effect
#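 Kinetic fluorescence readout at 0 and 10 min followed reaction start with substrate at 50 nM final. Beforehand, enzyme (10 nM Pol kappa) stood 15 min with compound at room temperature; buffer-only wells were negative controls.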
# WRN inhibitor: WRN helicase (human) inhibition; AID 651768; Q14191; 360,000 compounds, 0.46% hits; WRN helicase unwinding, fluorescent forked duplex, kinetic; Potency, µM (doses to about 114 µM), inactives show at the highest dose activity change, negative = inhibition, most hits filed as inhibitors; note: % is set by controls: 0 for no effect and ±100 for the full control effect; nearly all actives have a fitted effect of over 55% in size
#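 WRN at 20 nM final preincubated with compound 15 min at room temperature; reaction started with 100 nM fluorophore/quencher forked duplex oligonucleotide and 2 mM ATP final. Unwinding followed kinetically by red fluorescence (ex 525, em 598 nm).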
# FEN1 inh-2: confirmation of human FEN1 inhibitors | shares compounds with FEN1 inh-1 | FEN1 flap cleavage, TAMRA/BHQ2 fluorogenic DNA substrate | Potency, µM, usual class: inhibitors | 880 compounds, 79% hits | AID 720498; note: nearly all actives have a fitted effect of over 60% in size
# The depositor's hits bear a star; u = inconclusive; x = no result given; [ ] = dose if it differs, or a comment. This is a sample that favours compounds with a hit; in the whole collection about 2.4% have one here. Calls come from the whole dose curve; as a rule, active = well fitted curve in the direction sought with a large enough effect; inconclusive = small, poorly fitted or top-dose-only effect, or another doubt; inactive = no such curve, though single readings can be large; an effect the other way counts as inactive or inconclusive. Potency is the fitted concentration of half-maximal effect.
SMILES,POLH inh,Pol iota inh,FEN1 inh-1,Pol beta inh,Pol kappa inh,WRN inhibitor,FEN1 inh-2
COc1ccccc1C(=O)N/C(=C/c1ccc(Br)cc1)C(=O)NCC(=O)O,0%,23%,3%,35%,-13%,-13%,x
COc1cc(C2CC(=O)Nc3c2c(=O)[nH]c2nc4ccccc4n32)ccc1O (centres undefined),-12%,5%,-7%,17%,-4%,x,x
Cc1ccc(/C=C2\SC(=S)N(C3CCS(=O)(=O)C3)C2=O)cc1 (centres undefined),7%,45%,6%,31%,-11%,2%,x
CC[n+]1ccc(/C=C/c2ccc(N(C)C)cc2)c2ccccc21,u,-29%,40µM*,45µM*,u,45µM*,48*
O=c1c2ccccc2c(/C=N/NS(=O)(=O)c2ccccc2)c(O)n1-c1ccccn1,6%,u,-4%,33%,-23%,u,u
CC(=O)Nc1ccc(S(=O)(=O)N2CCNC(=O)C2)cc1,-12%,91%,-1%,x,-16%,-6%,x
Cc1cc(NC(=O)c2cc([N+](=O)[O-])cc([N+](=O)[O-])c2)no1,13%,7%,-3%,0%,11%,-7%,x
C=CCn1c(N)c(C(=O)NCc2ccco2)sc1=S,-15%,-8%[58.9 µM],-10%,-7%,-12%,3%,x
COc1ccc(-c2oc3ccccc3c(=O)c2OCC(=O)O)cc1,3%,35%,0%,1%,-12%,5%,x
CC(=O)Nc1sc2c(c1-c1nc3ccccc3s1)CCOC2,x,x,x,x,x,x,u
OC1CCCN(Cc2ccc3ccc4cccc5ccc2c3c45)C1 (centres undefined),-11%,u,56µM*,40µM*,-14%,21%[57.1 µM],43*
CCC(=O)N/C(N)=N/c1nc(C)c2cc(OC)ccc2n1,-12%,-3%[58.9 µM],79µM*,-8%,8%,44%,u
CCc1nnc(NC(=O)c2c(-c3ccccc3)noc2C)s1,-3%,20%,-101%,27%,-9%,5%,x
CN(C)CCNc1ccc(CO)c2oc3ccc(O)cc3c(=O)c12,-7%,u,35µM*,x,-21%,7%[11.6 µM],30*
CCN1/C(=C\c2ccc3cc(C)ccc3[n+]2CC)Sc2cc(C)c(C)cc21,u,x,x,50µM*,-29%,45µM*,8.5*
c1ccc2c(c1)c1c(c3ccccc32)CN2CCCC2C1 (centres undefined),u,u,18µM*,x,-31%,0%[11.6 µM],38*
O=C(CNC(=O)c1ccccc1F)N/N=C/c1cc(Br)ccc1OC(=O)/C=C/c1ccco1,-6%,u,-20%,u,u,-24%,x
NC(N)=N/N=C/c1ccccc1,-9%,-19%,-7%,8%,-6%,-12%,x
Oc1ccc(Nc2nc(N3CCCC3)c3ccccc3n2)cc1,-4%,u,50µM*,45µM*,u,u,34*
O=C(NC1(C(F)(F)F)NC(=O)N(CCc2ccccc2)C1=O)c1ccccc1Cl (centres undefined),-13%,-17%,-24%,27%,-15%,x,x
O=C(O)CCc1ccc(-c2ccc(Cl)cc2)n1Cc1ccco1,u,43%,-1%,u,-2%,-18%,x
NC(N)=Nc1nc(-c2ccccc2)c2cc(F)ccc2n1,-3%,20%,79µM*,u,-18%,15%[11.6 µM],54*
COC(=O)c1ccc(NC(=O)CC2C(=O)N(c3ccccc3)C(=O)N2Cc2ccc(F)cc2)cc1 (centres undefined),-14%,7%,-17%,27%,-4%,x,x
Cc1cc(/C=C2\Sc3ccccc3N2C)cc(C)[n+]1CC1CCCO1 (centres undefined),-18%,29%,50µM*,u,u,u,34*
Cc1nc(Nc2ccncc2)c2oc3ccccc3c2n1,-2%,u,45µM*,u,-8%,20%[57.1 µM],43*
SMILES,POLH inh,Pol iota inh,FEN1 inh-1,Pol beta inh,Pol kappa inh,WRN inhibitor,FEN1 inh-2
COc1ccc(Cl)cc1NC(=O)C1CCCN(c2ncnc3onc(C)c23)C1 (centres undefined),-23%,33%,11%,8%,-1%,x,x
O=C1C(=O)N(O)C2CCCCC2N1O (centres undefined),-21%,43%,18µM*,17%,0%,12%,24*
CSc1nc(-c2ccco2)nn1C(=O)c1cccs1,-10%,u,1%,-24%,-14%,11%,x
CCCNC(=O)c1ccc2c(=O)c(O)c(-c3cccc(Br)c3)[nH]c2c1,-16%,u,32µM*,-1%,-12%,3%[11.6 µM],38*
S=c1[nH]nc(-c2cc(-c3ccccc3)n[nH]2)n1/N=C/c1c(Cl)cccc1Cl,79µM*,20µM*,u,14µM*,u,u,u
O=C1c2ccc3c4c(ccc(c24)C(=O)N1CCCCO)C(=O)N(CCCCO)C3=O,-15%,u,u,2%,-3%,-8%[11.6 µM],30*
CSc1nc2[nH]c(=O)n(O)c(=O)c2n1Cc1ccccc1,u,36%,-105%,x,-14%,6%[11.6 µM],0.021*
O=C(COC(=O)c1ccc([N+](=O)[O-])o1)Nc1cccc(S(=O)(=O)N2CCOCC2)c1,-15%,119%,28µM*,11%,-9%,6%,19*
CCOC(=O)c1ccc(NC(=O)c2c(C)nn(-c3ccc(F)cc3)c2-n2cccc2)cc1,-14%,35%,4%,8%,3%,x,x
Cn1ncc(N=Cc2ccccc2)c1C(N)=O,u,9%,0%,1%,-10%,-13%,x
CC(OC(=O)c1ccc([N+](=O)[O-])s1)C(=O)NC1CCCCC1C (centres undefined),-18%,u,-20%,x,-21%,2%[11.6 µM],12*
C/C(=N\NC(=O)c1ccc(OC2OCCOC2Oc2ccc(C(=O)N/N=C(\C)c3ccncc3)cc2)cc1)c1ccncc1 (centres undefined),u,u,-33%,u,2%,-1%,67*
COc1cc(NC(=O)c2cc(Cl)c(OC)c(Cl)c2)ccc1NC(=O)c1cc2ccccc2o1,-6%,0%,u,9%,8%,x,x
CC1CCCCN1C(=O)c1cnn2c1NC(=C1CC1)C=C2C(F)F (centres undefined),x,-20%,-15%,x,-21%,x,x
CCOC(=O)c1ccc(NC(=O)CSc2nc(-c3ccc(OC)cc3)cc(C(F)(F)F)c2C#N)cc1,-14%,19%,7%,-1%,10%,x,x
CCOc1ccc(OCC)c(S(=O)(=O)N2CCN(c3cccc(C)c3C)CC2)c1,-13%,4%,-3%,3%,-2%,x,x
CN(C)CCN(C)Cc1c2ccccc2c(CN(C)CCN(C)C)c2ccccc12,-12%,66%,50µM*,-31%,-11%,u,u
